NPSR antag – neuropeptide S receptor (human) antagonism, cAMP; Q6W5P4; CHO-NPSR cells, cAMP TR-FRET, antagonist mode; Potency, µM (highest dose often 38.3 µM), hits mostly inhibitors; 1% of 220,000 active; further: nearly all actives have a fitted effect of over 50% in size
Target sequence (Q6W5P4 whole entry, looked up): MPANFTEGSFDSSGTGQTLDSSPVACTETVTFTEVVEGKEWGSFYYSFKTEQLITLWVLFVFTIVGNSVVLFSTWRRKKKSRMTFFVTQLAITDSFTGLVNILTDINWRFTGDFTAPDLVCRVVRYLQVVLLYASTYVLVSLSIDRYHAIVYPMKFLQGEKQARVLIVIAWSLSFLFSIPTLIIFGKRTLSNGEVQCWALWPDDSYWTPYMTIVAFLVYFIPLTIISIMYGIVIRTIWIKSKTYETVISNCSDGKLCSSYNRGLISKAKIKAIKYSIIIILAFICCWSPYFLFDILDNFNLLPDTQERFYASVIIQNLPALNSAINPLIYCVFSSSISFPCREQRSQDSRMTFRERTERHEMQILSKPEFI
IMPase Li inh – membrane-permeable IMPase blocker, potentiated with lithium; Potency, µM (highest dose often 59.4 µM), most hits filed as inhibitors; AID 1457; CHO-M1 cells, IP1 TR-FRET (IP-One), carbachol + lithium; 0.35% of 210,000 active;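 further: IP1 builds up when IMPase is blocked and the TR-FRET signal falls; nearly all actives have a fitted effect of over 50% in size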
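Test compounds were applied to CHO-M1 cells previously cultured for 16–30 h at 2000 per well. A small lithium amount accompanied them; after 30 min at 37C, IP1 was quantified by TR-FRET.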
IMPase inh – cell-permeable inhibitors of inositol monophosphatase (IMPase) | P97697 | CHO-M1 cells, IP1 accumulation, HTRF TR-FRET ratio | inhibition (IP1 accumulation), % at 46.1 µM | 120,000 tested, under 10 active; active means well fitted curve in the direction sought with a large enough effect in the signal ratio, not every such curve was filed as active; inconclusive means small, poorly fitted or top-dose-only effect, or a change in a side signal; inactive means no such curve, though single readings can be large or run the other way; the % refers to the signal ratio;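 further: cells stimulated with carbachol in lithium chloride buffer; higher means more IMPase inhibition seen as more IP1 and lower FRET ratio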
Target sequence (P97697 whole entry, looked up): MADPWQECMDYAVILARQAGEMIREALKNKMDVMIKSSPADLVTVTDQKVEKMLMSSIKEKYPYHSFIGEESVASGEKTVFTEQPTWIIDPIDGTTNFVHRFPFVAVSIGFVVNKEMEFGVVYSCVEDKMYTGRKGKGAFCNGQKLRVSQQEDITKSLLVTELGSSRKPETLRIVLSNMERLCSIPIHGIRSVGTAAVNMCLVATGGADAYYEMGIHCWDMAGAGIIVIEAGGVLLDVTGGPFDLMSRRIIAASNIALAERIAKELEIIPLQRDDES
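CHO-M1 cells (CHO stably expressing M1 receptor), compound up to 46 uM final, stimulated with carbachol (50 uM as added) in buffer with 50mM LiCl, pH 7.4, 30 min at 37C. Cytosolic IP1 read by TR-FRET; AC50 from Hill fits.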
PNC assembly inh – perinucleolar compartment assembly inhibition. PC3M PTB-GFP, PNC prevalence imaging, 16 h; stronger effect = lower value. 3.1% of 140,000 active. activity change (PNC), negative = inhibition, % at 10 µM;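 active means readout at or below -70, meaning at least 70% loss of cells showing the perinucleolar compartment, a nuclear body marking cancer cells; inconclusive means readout between -30 and a set limit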
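Compounds are pinned in duplicate onto adhered PC3M cells stably expressing GFP-tagged PTB and incubated 16 h at 37 C. Cells are then fixed, nuclei stained with Hoechst, and PNC-positive cells counted.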
HTT cytoprotect – Huntington cell model cytoprotection by ATP luminescence | PC12 HTT-Q103 induced, cytoprotection, ATP luminescence, 40 h | 0.14% of 230,000 active | Potency, µM (titrated, usually from 56.4 µM), hits mostly activators; further: nearly all actives have a fitted effect of over 45% in size
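Readout: ATPlite luminescence (ATP level). Model: stable PC12, inducible Htt exon1 Q103-GFP. Inducer: tebufenozide, 100 nM final. Compounds: dose series. No G418 in medium.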
HttQ103 aggreg – reduces HttQ103-GFP aggregates in PC12 cells. PC12 HttQ103-GFP aggregates, Acumen cytometry, 40 h. 1.1% of 220,000 active. Potency, µM (series often up to 46.1 µM), actives largely listed as inhibitors; further: nearly all actives have a fitted effect of over 60% in size
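Compounds (qHTS titration) were added to PC12 cells expressing an ecdysone-driven HTT exon 1 Q103–GFP fusion after induction with 100 nM tebufenozide. Aggregate formation was measured as GFP objects in cell lysates.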
Hits are given with their value; n = inactive; u = inconclusive; x = no result shown; [ ] = dose if it differs, or a comment. Shown are actives, neighbours in structure and some others; about 3.4% of the full set was active somewhere. Unless noted, the call rests on the fitted dose curve; in most records, active means well fitted curve in the direction sought with a large enough effect; inconclusive means small, poorly fitted or top-dose-only effect, or another doubt; inactive means no such curve, though single readings can be large; an effect the other way counts as inactive or inconclusive.

SMILES | NPSR antag | IMPase Li inh | IMPase inh | PNC assembly inh | HTT cytoprotect | HttQ103 aggreg
O=C(CSC1=NC2(CCCCCC2)N=C1c1ccccc1)Nc1ccc2c(c1)OCCO2 | n | n | x | -119 | x | n
Cc1cc(NC(=O)CSc2ccc(-c3nc4cc(C)c(C)cc4[nH]3)cn2)no1 | u | 11µM | n | n | n | n
CC(C)c1ccc(NC(=O)CCNS(=O)(=O)c2cccc3nonc23)cc1 | n | n | n | -100.0 | n[10 µM] | n
O=[N+]([O-])c1cc(S(=O)(=O)Nc2cccc(C(F)(F)F)c2)ccc1-n1nnc2ccccc21 | n | n | n | n | n | 11µM
CN(Cc1ccc(Cl)cc1)C(=O)CCl | n | n | x | x | n | u
CCc1nnc(NC(=O)CSc2nc(-c3ccccc3)cc(-c3ccc(F)cc3)c2C#N)s1 | 10µM | 10µM | n | n | n | n
COc1ccc(NC(=O)c2csc(Cc3ccc(Cl)cc3)n2)cc1 | n | n | x | x | n | n
CCCn1c(-c2nonc2N)nc2ccccc21 | n | n | n | n | n[10 µM] | 13µM
Cc1cc(NC(=O)CCc2ccc(S(=O)(=O)N3CCOCC3)cc2)n(-c2ccccc2)n1 | n | n | n | -100 | n[10 µM] | u
CCOc1ccccc1NC(=O)c1cnn2c(C(F)F)cc(-c3ccccc3)nc12 | x | x | n | x | x | x
O=C(Nc1ccccn1)c1cc(-n2cnnc2)ccc1Cl | n | n | n | n | n | n
COc1ccc(/C=C2\SC(=O)N=C2N)cc1 | n | n | x | -104 | n[10 µM] | n
O=C(O)c1ccccc1-c1nc2ccccc2n1-c1ccccc1 | n | n | x | -109 | x | n
CCN(CC)S(=O)(=O)c1ccc(NC(=O)c2cccs2)cc1 | n | n | x | x | n[10 µM] | n[9.22 µM]
CCc1cccc(NC(=O)Cn2c(=O)n(CC(=O)NCCc3ccccc3)c(=O)c3ccccc32)c1 | x | x | n | x | x | x
CN(C)CC(O)CN1C(=O)N(CN2C(=O)N(CC(O)CN(C)C)C(=O)C2(C)C)C(C)(C)C1=O (stereo not drawn) | n | n | x | x | n | n
O=C(c1ccc(Br)o1)N1CCN(C/C=C/c2ccccc2)CC1 | n | n | u | n | n | n
O=[N+]([O-])c1ccc(-c2c(O)c3ccccc3c3nc4ccccc4nc23)cc1 | n | n | x | x | n | 7.1µM
Cc1cc(OCC(=O)Nc2cc(-c3nn4c(C)nnc4s3)ccc2C)ccc1Cl | u | 28µM | n | n | n | n
CCOc1cc(/C=N/NC(N)=O)cc(Br)c1OCc1ccccc1F | n | n | x | -92 | n[10 µM] | n
COc1ccc(N2CC(C(=O)N/N=C/c3cc([N+](=O)[O-])ccc3O)CC2=O)cc1 (stereo not drawn) | n | n | x | x | n | u
Cc1ccc(NC(=O)CSc2nc(-c3ccco3)cc(C(F)(F)F)n2)c(C)c1 | x | x | n | x | x | x
Cc1cc(C)c(S(=O)(=O)NCC(CCC(=O)O)C(F)(F)F)c(C)c1 (stereo not drawn) | n | n | x | x | n | n
CC1CN(c2c(F)c(N)c3c(=O)c(C(=O)O)cn(C4CC4)c3c2F)CC(C)N1 (stereo not drawn) | x | n | x | x | u | n
Cc1ccc(S(=O)(=O)N2CC=C(c3ccc(F)cc3)CC2)cc1 | n | n | n | -80.3 | n[1.9 µM] | n
SMILES | NPSR antag | IMPase Li inh | IMPase inh | PNC assembly inh | HTT cytoprotect | HttQ103 aggreg
C=CCSc1nnc(Cc2c(C)[nH]c3ccccc23)o1 | n | n | n | n | n | n
CSc1ncccc1C(=O)OCc1ccc(COC(=O)c2cccnc2SC)cc1 | n | n | n | -108 | n | n
CCc1nnc(NC(=O)CSc2nnc(-c3cccnc3)n2CC)s1 | n | n | n | -104 | n | u
COc1ccc(-c2noc(CCC(=O)NCc3cccnc3)n2)cc1 | n | x | n | n | n | n
CCCCC[C@H](O)C/C=C1/C(=O)C=C[C@@H]1C/C=C\CCCC(=O)O | x | n | x | x | 11µM | x
COc1ccc(N2CCN(CCNC(=O)c3ccc4c(c3)[nH]c(=S)n3c5ccccc5nc43)CC2)cc1 | n | 14µM | x | x | n | n
CC(=O)ON(C(C)=O)S(=O)(=O)c1ccc(Cl)cc1 | x | n | n | x | n | x
N#CC(C#N)=C(Nc1ccc(F)cc1)SCc1cccc(Br)c1 | n | n | x | n | n[10 µM] | 2.2µM
COc1ccc(C(=O)n2nc(-c3ccc(OC)cc3)nc2N)cc1 | n | n | x | u | n[10 µM] | n
COc1ccc(Cc2nc(-c3ccc(NC(=O)c4cccnc4)cc3)no2)cc1 | n | n | n | -126 | n[1.9 µM] | n
C#CCCCO/N=C1/C[C@@H](O)[C@@H](O)[C@@H]2[C@@H]3C(=O)N(c4cccc(Oc5ccccc5)c4)C(=O)[C@H]3CC[C@H]12 | x | x | x | x | n[10 µM] | x
CC[C@]12CCCN3CCc4c(n(c5ccccc45)C(=O)C1)[C@H]32 | x | n | n | x | n[1.9 µM] | x
Cc1cc(NC(=O)CC23CC4CC(C2)CC(CC(=O)Nc2cc(C)on2)(C4)C3)no1 | n | n | n | -92.2 | n[0.074 µM] | n
CCCC(=O)Nc1ccc(NC(=O)Cc2ccccc2)cn1 | n | n | n | n | n[10 µM] | n
Cc1cc(C(=O)NCCc2ccc(S(=O)(=O)NC(=O)NN3CCCCCC3)cc2)no1 | x | n | x | x | u | n
COC(=O)[C@H]1[C@@H]2C[C@H]3c4[nH]c5ccccc5c4CCN3C[C@@H]2CC[C@@H]1O | x | x | x | x | n | x
Cc1ccc(C2CC(=O)Oc3cc4c(cc32)OCO4)cc1 (stereo not drawn) | x | n | x | x | n | x
N/C(=N\OC(=O)Oc1ccccc1)c1ccc([N+](=O)[O-])cc1 | n | n | x | -121 | n[10 µM] | n
O=C(NC(NC(=S)Nc1ccccc1)C(Cl)(Cl)Cl)c1cccc(Cl)c1 (stereo not drawn) | 13µM | n | n | n | n | 11µM
Cc1sc2ncnc(SCC(=O)N3CCCC3=O)c2c1C | n | n | n | -96.9 | n[10 µM] | n
CCn1c(SCC(=O)c2c(N)n(C)c(=O)n(C)c2=O)nnc1-c1ccccc1 | n | n | x | n | n[10 µM] | n
Cc1ccc(-c2nc(NCc3ccco3)c3ccccc3n2)cc1 | n | n | x | n | x | u
CCCn1nc2cc(C(=O)NCC34CC5CC(CC(C5)C3)C4)ccc2c1OCC | n | n | n | n | n | 32µM
C=C1CCC2C(C)(CO)C(O)CCC2(C)C1C/C=C1\C(=O)OCC1O (stereo not drawn) | x | n | n | x | n[1.9 µM] | x
c1ccc(Oc2c3ccccc3nc3ccccc23)cc1 | n | x | x | x | n[10 µM] | n[9.22 µM]
Cc1cccc(N2C(=O)CC(Sc3nnc(C)s3)C2=O)c1 (stereo not drawn) | n | n | n | n | n[10 µM] | 14µM
Cc1cc(C)c2c(N)c3cccc(C)c3nc2n1 | n | n | x | -92.1 | x | 12.6µM
O=C(CCl)NCc1cc(-c2ccc(Cl)cc2)no1 | n | n | x | x | n | 35.5µM
COc1ccc(NC(=O)c2ccccc2NS(C)(=O)=O)cc1OC | n | n | n | u | n[10 µM] | n
Cc1cc(C)n2c(=S)[nH]nc2n1 | n | n | n | -139 | n[10 µM] | n

High-throughput results from PubChem.
